# Assay results published in the supplement of paper PMC8728848.
# The sample as a whole holds a higher share of the strongest signals than the screen did.
# Key:
# Assay in all cases: glycan array binding signal (z-score within array); higher = stronger binding
# Settings in all cases: glycan notation: IUPAC condensed, linker removed
# [1] = biological target: Fuc(a1-2)Gal(b1-3)GalNAc(a1-3)[Fuc(a1-2)]Gal(b1-4)GlcNAc
# Procedure, shortened: (§1)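 The binding signal is a Z-score computed within each array and averaged over linkers. Arrays of the same protein sequence at different concentrations or buffers were also averaged together. Data originate from 3228 arrays in the Consortium for Functional Glycomics database, kept only where the protein sequence was available.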
# [2] = biological target: Fuc(a1-2)Gal(b1-3)GlcNAc(b1-3)Gal(b1-4)Glc
# Procedure, shortened: as §1
# [3] = biological target: Fuc(a1-2)Gal(b1-3)GlcNAc(b1-3)[Fuc(a1-3)[Gal(b1-4)]GlcNAc(b1-6)]Gal(b1-4)Glc
# Procedure, shortened: as §1
# [4] = biological target: Fuc(a1-2)Gal(b1-4)[Fuc(a1-3)]GlcNAc(b1-3)Gal(b1-4)[Fuc(a1-3)]GlcNAc(b1-3)Gal(b1-4)[Fuc(a1-3)]GlcNAc
# Procedure, shortened: as §1
# [5] = biological target: Fuc(a1-2)[Gal(a1-3)]Gal(b1-4)GlcNAc(b1-2)Man(a1-3)[Fuc(a1-2)[Gal(a1-3)]Gal(b1-4)GlcNAc(b1-2)Man(a1-6)]Man(b1-4)GlcNAc(b1-4)GlcNAc
# Procedure, shortened: as §1
# [6] = biological target: Fuc(a1-2)[Gal(a1-3)]Gal(b1-4)[Fuc(a1-3)]GlcNAc
# Procedure, shortened: as §1
# [7] = biological target: Fuc(a1-2)[GalNAc(a1-3)]Gal(b1-4)[Fuc(a1-3)]GlcNAc
# Procedure, shortened: as §1
# [8] = biological target: Fuc(a1-3)[Gal(b1-4)]GlcNAc(b1-4)Gal(b1-4)[Fuc(a1-3)]GlcNAc
# Procedure, shortened: as §1
# [9] = biological target: Fuc(a1-3)[Gal(b1-4)]GlcNAc(b1-6)[Gal(b1-3)GlcNAc(b1-3)]Gal(b1-4)Glc
# Procedure, shortened: as §1
# [10] = biological target: Fuc(a1-3)[GalNAc(b1-4)]GlcNAc
# Procedure, shortened: as §1
# Fuc(a1-4)GlcNAc = biological target: Fuc(a1-4)GlcNAc
# Procedure, shortened: as §1
# Gal(b1-4)Glc6S = biological target: Gal(b1-4)Glc6S
# Procedure, shortened: as §1
# [11] = biological target: Gal(b1-4)GlcNAc(b1-2)Man(a1-3)[Gal(b1-4)GlcNAc(b1-2)Man(a1-6)]Man(b1-4)GlcNAc(b1-4)GlcNAc
# Procedure, shortened: as §1
# [12] = biological target: Gal(b1-4)GlcNAc(b1-2)Man(a1-6)Man(b1-4)GlcNAc(b1-4)GlcNAc
# Procedure, shortened: as §1
# [13] = biological target: Gal(b1-4)GlcNAc(b1-3)[Gal(b1-4)GlcNAc(b1-6)]GalNAc
# Procedure, shortened: as §1
# [14] = biological target: Gal(b1-4)GlcNAc(b1-6)GalNAc
# Procedure, shortened: as §1
# [15] = biological target: Gal3S(b1-3)[Fuc(a1-4)]GlcNAc
# Procedure, shortened: as §1
# [16] = biological target: GalNAc(b1-3)Gal(a1-4)Gal(b1-4)GlcNAc
# Procedure, shortened: as §1
# Glc(b1-4)Glc = biological target: Glc(b1-4)Glc
# Procedure, shortened: as §1
# [17] = biological target: GlcNAc(b1-3)Gal(b1-4)GlcNAc
# Procedure, shortened: as §1
# [18] = biological target: GlcNAc(b1-3)[GlcNAc(b1-6)]GalNAc
# Procedure, shortened: as §1
# [19] = biological target: GlcNAc(b1-4)Gal(b1-4)GlcNAc
# Procedure, shortened: as §1
# [20] = biological target: GlcNAc(b1-4)[GlcNAc(b1-6)]GalNAc
# Procedure, shortened: as §1
# Kdn(a2-6)Gal(b1-4)GlcNAc = biological target: Kdn(a2-6)Gal(b1-4)GlcNAc
# Procedure, shortened: as §1
# [21] = biological target: Man(a1-2)Man(a1-2)Man(a1-3)Man
# Procedure, shortened: as §1
# [22] = biological target: Man(a1-2)Man(a1-2)Man(a1-6)[Man(a1-3)]Man
# Procedure, shortened: as §1
# Man(a1-2)Man(a1-3)Man = biological target: Man(a1-2)Man(a1-3)Man
# Procedure, shortened: as §1
# [23] = biological target: Man(a1-2)Man(a1-3)[Man(a1-2)Man(a1-6)]Man
# Procedure, shortened: as §1
# [24] = biological target: Man(a1-2)Man(a1-3)[Man(a1-2)Man(a1-6)]Man(a1-6)[Man(a1-2)Man(a1-2)Man(a1-3)]Man
# Procedure, shortened: as §1
# [25] = biological target: Man(a1-2)Man(a1-6)[Man(a1-3)]Man(a1-6)[Man(a1-2)Man(a1-2)Man(a1-3)]Man
# Procedure, shortened: as §1
# [26] = biological target: Man(a1-2)Man(a1-6)[Man(a1-3)]Man(a1-6)[Man(a1-2)Man(a1-2)Man(a1-3)]Man(b1-4)GlcNAc(b1-4)GlcNAc
# Procedure, shortened: as §1
# Man(a1-6)Man = biological target: Man(a1-6)Man
# Procedure, shortened: as §1
# Man(b1-4)GlcNAc = biological target: Man(b1-4)GlcNAc
# Procedure, shortened: as §1
# Neu5Ac(a2-3)Gal = biological target: Neu5Ac(a2-3)Gal
# Procedure, shortened: as §1
# [27] = biological target: Neu5Ac(a2-3)Gal(b1-3)GalNAc(b1-4)[Neu5Ac(a2-3)]Gal(b1-4)Glc
# Procedure, shortened: as §1
# [28] = biological target: Neu5Ac(a2-3)Gal(b1-3)GlcNAc(b1-3)Gal(b1-4)GlcNAc
# Procedure, shortened: as §1
# [29] = biological target: Neu5Ac(a2-3)Gal(b1-3)GlcNAc(b1-3)GalNAc
# Procedure, shortened: as §1
# [30] = biological target: Neu5Ac(a2-3)Gal(b1-4)GlcNAc(b1-3)Gal(b1-4)[Fuc(a1-3)]GlcNAc
# Procedure, shortened: as §1
# [31] = biological target: Neu5Ac(a2-3)Gal(b1-4)[Fuc(a1-3)]GlcNAc(b1-3)Gal(b1-4)[Fuc(a1-3)]GlcNAc(b1-3)Gal(b1-4)[Fuc(a1-3)]GlcNAc
# Procedure, shortened: as §1
# Neu5Ac(a2-6)Gal = biological target: Neu5Ac(a2-6)Gal
# Procedure, shortened: as §1
# [32] = biological target: Neu5Ac(a2-6)Gal(b1-4)GlcNAc(b1-3)GalNAc
# Procedure, shortened: as §1
# Neu5Ac(a2-6)GalNAc = biological target: Neu5Ac(a2-6)GalNAc
# Procedure, shortened: as §1
# [33] = biological target: Neu5Ac(a2-8)Neu5Ac(a2-3)Gal(b1-4)Glc
# Procedure, shortened: as §1
binder,measurement,setting,value
"CTLY 1 (Homo sapiens), Q6ZS10 (protein) AITCPEGWLPFEGKCYYFSPSTKSWDEARMFCQENYSHLVIINSFAEHNFVAKAHGSPRVYWLGLNDRAQEGDWRWLDGSPVTLSFWEPEEPNNIHDEDCATMNKGGTWNDLSCYKTTYWICERKGLNDIFEAQKIEWHE",glycan array binding signal (z-score),[1],-0.207
same,glycan array binding signal (z-score),[2],-0.241
same,glycan array binding signal (z-score),[3],-0.239
same,glycan array binding signal (z-score),[4],4.81
same,glycan array binding signal (z-score),[5],-0.174
same,glycan array binding signal (z-score),[6],-0.207
same,glycan array binding signal (z-score),[7],5.5
same,glycan array binding signal (z-score),[8],0.526
same,glycan array binding signal (z-score),[9],-0.219
same,glycan array binding signal (z-score),[10],-0.188
same,glycan array binding signal (z-score),Fuc(a1-4)GlcNAc,-0.24
same,glycan array binding signal (z-score),Gal(b1-4)Glc6S,-0.248
same,glycan array binding signal (z-score),[11],-0.242
same,glycan array binding signal (z-score),[12],-0.226
same,glycan array binding signal (z-score),[13],-0.246
same,glycan array binding signal (z-score),[14],-0.23
same,glycan array binding signal (z-score),[15],1.29
same,glycan array binding signal (z-score),[16],-0.243
same,glycan array binding signal (z-score),Glc(b1-4)Glc,-0.243
same,glycan array binding signal (z-score),[17],-0.237
same,glycan array binding signal (z-score),[18],-0.066
same,glycan array binding signal (z-score),[19],-0.212
same,glycan array binding signal (z-score),[20],0.086
same,glycan array binding signal (z-score),Kdn(a2-6)Gal(b1-4)GlcNAc,-0.232
same,glycan array binding signal (z-score),[21],6.07
same,glycan array binding signal (z-score),[22],10.1
same,glycan array binding signal (z-score),Man(a1-2)Man(a1-3)Man,1.1
same,glycan array binding signal (z-score),[23],4.5
same,glycan array binding signal (z-score),[24],8.68
same,glycan array binding signal (z-score),[25],4.81
same,glycan array binding signal (z-score),[26],0.475
same,glycan array binding signal (z-score),Man(a1-6)Man,-0.228
same,glycan array binding signal (z-score),Man(b1-4)GlcNAc,-0.239
same,glycan array binding signal (z-score),Neu5Ac(a2-3)Gal,-0.238
same,glycan array binding signal (z-score),[27],-0.231
same,glycan array binding signal (z-score),[28],-0.235
same,glycan array binding signal (z-score),[29],-0.237
same,glycan array binding signal (z-score),[30],-0.238
same,glycan array binding signal (z-score),[31],1.04
same,glycan array binding signal (z-score),Neu5Ac(a2-6)Gal,-0.253
same,glycan array binding signal (z-score),[32],-0.235
same,glycan array binding signal (z-score),Neu5Ac(a2-6)GalNAc,-0.248
same,glycan array binding signal (z-score),[33],-0.252
